This is an account of results in PubChem BioAssay AID686978 (National Center for Advancing Translational Sciences (NCATS), 2013).

Screen size: about 420,000 compounds; about 64,000 (15%) were called active. Roughly 27% stayed inconclusive and do not appear here. Calls come from the whole dose curve; as a rule, active = well fitted inhibition curve with a large enough effect; inconclusive = small, poorly fitted or top-dose-only effect; inactive = flat fitted curve, though single readings scatter. The list is a sample of the results. Where a call stands in place of a potency, no number is given.
Potency is the fitted concentration of half-maximal effect.

A short description of this assay: qHTS for Inhibitors of human tyrosyl-DNA phosphodiesterase 1 (TDP1): qHTS in cells in absence of CPT. Note: nearly all actives have a fitted effect of over 55% in size. As to conditions: DT40 Tdp1-/- hTDP1 cells, no CPT, ATP luminescence, 48 h; activity change, negative = growth inhibition: at 46.2 µM (top of the series). The text has this:
Human tyrosyl-DNA phosphodiesterase 1 (TDP1) is a novel repair gene, and we propose to use it as a new target for anticancer drug development. TDP1 is not an essential protein, but under treatment with topoisomerase I poison (camptothecin: CPT), TDP1 works as a critical factor for cell survival. To directly identify novel TDP1 inhibitors active in a cellular environment, we have knocked-out the Tdp1 gene in chicken DT40 cells (Tdp1-/-) and generated a complemented counterpart cells that contains a stable transfection of the human TDP1 gene (Tdp1-/-;hTDP1 cells). For the primary screen, Tdp1-/-;hTDP1 cells will be exposed to small molecules in the presence or absence of CPT, and their growth kinetics will be evaluated after 48 hours by measuring ATP activity. […] The hit compounds will then be evaluated in the presence or absence of CPT using Tdp1-/- cells. […] In tertiary assays, biochemical gel-based assays will be used to assess whether the hit compounds specifically target TDP1.
To this end, we have screened this cell line against the MLSMR in two primary screens. In one screen we add CPT and in the other we screen in the absence of CPT; this AID represents the screen where CPT was absent.
NIH Chemical Genomics Center [NCGC]
NIH Molecular Libraries Probe Centers Network [MLPCN]
Assay Submitter (PI): Yves Pommier, NCI
DT40-hTDP1 cells without 20 nM Camptothecin (add 20 microL of DMSO in 1 L of cell culture medium) were dispensed at 400 cells/5microL/well in tissue culture treated 1536-well white wall/solid bottom assay plates (Greiner Bio-One North America, NC, U.S.A.) using a Multidrop Combi 8 channel dispenser (Thermo Fisher, Waltham, MA, USA). 23 nL compounds and controls were transferred using the pin tool (Kalypsys, San Diego, CA, USA) to the assay plates. The assay plates were then incubated at 37 masculineC for a minimum 48 hr. Three microL of Cell Titer Glo solution was added to the plates and incubated at RT in dark for 30 min. Luminescence was read using ViewLux (Perkin Elmer) with 1 sec exposure slow speed, high gain and 2x binning.
(In qHTS, concentration-response curves come from the screen itself.)
Consider `Cc1cccc(OCC(=O)NCCNC(=O)c2cccnc2)c1`, for which the Potency result was “inactive”.
To `N/C(=N\OC(=O)CC1CCCCC1)c1ccccc1` belongs “inactive”.
For the molecule `O=C(CSCc1cccs1)N1CCCC1`, the Potency entry was “inactive”.
To `COC(=O)c1ccc(S(=O)(=O)c2ccc(C(=O)OC)s2)s1` belongs “inactive”; to `CCOC(=O)Cc1csc(NC(=O)COc2ccc3c(C)cc(=O)oc3c2)n1`, “inactive”; to `CC(=O)Nc1cccc(-c2ccnc3c2CC(C)(C(=O)NCc2ccco2)O3)c1` (configuration not stated), 2.91 µM (active).
To `CCOC(=O)c1sc2nc(SC)nc(-c3ccccc3)c2c1N` belongs “inactive”; to `COC(=O)C1C(=O)NCC1c1ccc(OC)cc1` (configuration not stated), “inactive”; to `COc1ccc(S(=O)(=O)N(CC(=O)N/N=C/c2ccccc2C(=O)O)c2ccccc2OC)cc1`, “inactive”.
Under `CC1CCCCC1NC(=O)CN1CCC(O)(c2ccc3c(c2)OCO3)CC1` (configuration not stated) stands “inactive”.
For the molecule `CSCCC(NC(=O)COc1ccccc1)C(=O)OCCOc1ccc(Br)cc1` (configuration not stated), the Potency result was “inactive”.
Under `Cc1ccc(S(=O)(=O)NCC(=O)N2CCOCCOCCOCCOCC2)cc1` stands “inactive”.
Under `O=C(NC1CCN(Cc2ccccc2)CC1)c1cc(Br)c(Br)[nH]1` stands 16.4 µM (active); under `Cc1ccc(S(=O)(=O)C(C#N)c2nc3ccccc3nc2N2CCCC2)cc1C` (configuration not stated), “inactive”.
Take `CCOC(=O)c1cc2cc(-c3c(C(=O)OCC)oc4cc(O)cc(O)c4c3=O)ccc2o1`: the Potency was 23.1 µM (active).
Under `CCC(C)NC(=O)C1CCCN(C(=O)NC2CCCCC2)C1` (configuration not stated) stands “inactive”; under `COc1cc(OC)cc(C(=O)Nc2ncc3c(n2)CC(C)(C)CC3=O)c1`, “inactive”; under `COc1ccc(CNC(=O)CSc2nc3ccccc3nc2Cc2ccccc2)cc1`, “inactive”.
With `Cc1cccc2cc(CN(C(=O)c3cccs3)c3ccccc3)c(=O)[nH]c12`, the Potency entry was “inactive”.
To `CCCC[C@@H]1CN=C(N)N1CCCC` belongs 7.31 µM (active).
Under `O=C1CCC(C(=O)OCC(=O)Nc2ccc(OC(F)F)cc2)=NN1` stands “inactive”; under `Cc1cc(C)c(S(=O)(=O)N(C)CC(=O)NCC2CCCO2)c(C)c1` (configuration not stated), “inactive”; under `COc1cc(NC(=O)NCC2CCN(Cc3ccc(C)cc3)CC2)cc(OC)c1OC`, “inactive”.
Under `O=C(c1ccco1)N1CCN(CCOc2ccccc2)CC1` stands “inactive”; under `COc1ccc(-c2cc(C(=O)NCc3ccco3)no2)cc1OC`, “inactive”.
For the molecule `CCC(=O)Nc1ccccc1C(=O)N1CCN(Cc2ccccc2)CC1`, the Potency result was “inactive”.
Under `Cn1c2ccccc2n2c(=O)c(=O)n(CC(=O)c3ccc(F)cc3)nc12` stands “inactive”; under `O=C(NCCOc1ccccc1Cl)C(=O)Nc1ccccc1`, 18.4 µM (active); under `COc1cccc(-c2nc(S(=O)(=O)c3ccc(C)cc3)c(NCc3ccccc3)o2)c1`, 18.4 µM (active).
Under `O=C(C1CCN(C2CCN(Cc3cccc4c3OCO4)CC2)CC1)N1CCOCC1` stands “inactive”; under `Nc1nnc(SCn2nnc3ccccc3c2=O)s1`, “inactive”.
Under `CN(C)CCOC(=O)C(c1ccccc1)C1(O)CCCC1` (configuration not stated) stands “inactive”.
